Test results as given in PubChem BioAssay (NCI).
The panel holds about 83,000 compounds, 20% with a hit somewhere; the sample as a whole holds those more often.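 Step 1: grow cells in 96-well plates. Step 2: add test compound at a single concentration. Step 3: incubate 48 h. Step 4: record percent growth.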 A number with no mark means an inactive call. Activity calls are given as the source filed them.

Tested on: M14 melanoma
Assay: NCI-60 one-dose screen, 48 h (100 = growth as untreated, 0 = no growth, -100 = all killed)
Details: 10 µM unless noted
Procedure: Growth inhibition of the M14 human tumor cell line is measured as a screen for anti-cancer activity. Cells are grown in 96 well plates and exposed to the test compound for 48 hours. Compounds are tested at a single concentration, which is 10^-5 M for most compounds. The reported endpoint is percent growth (GI% or GIPRCNT), where numbers from 0 - 100% represent growth inhibition, and numbers from -100% - 0 represent cell death. For example, a value of 40 represents 60% growth inhibition. A value of 0 means no net growth occurred over the course of the experiment. A value of -40 indicates 40% of cells at the beginning of the experiment died by the end of the experiment. A value of -100 means all cells are dead at the end of the experiment.
NCI-60 Human Tumor Cell Lines Screen was performed using the standard one-dose NCI protocol, which is described in more detail at https://dtp.cancer.gov/discovery_development/nci-60/default.htm.
Compounds with GIPRCNT values below 10 were considered active. Activity score was based on GIPRCNT using the following formula: […]
Score is 0 for GIPRCNT values of 100 or above, 50 for GIPRCNT values of 0, and 100 for GIPRCNT values of -100.

SMILES	growth
N/C(=N\c1nc2ccccc2s1)NC(=O)Nc1ccccc1Cl	13.4%
N#Cc1ncc(-c2ccc(C(F)(F)F)cc2)c(NC2CCCCCC2)n1	22.4%
CCN(CC)c1ccc(/C=C/C(=O)c2cccc(NS(C)(=O)=O)c2)cc1	32.1%
C[C@@H]1CN(c2nc3c(cc2F)c(=O)c(C(=O)O)cn3C(C)(C)C)C[C@H](C)N1	98.8%
CC1CN(/N=C/c2ccc([N+](=O)[O-])o2)C(=N)O1 (stereo not given)	106%
C[C@H]1c2cccc(O)c2C(O)=C2C(=O)[C@]3(O)C(O)=C(C(N)=O)C(=O)[C@@H](N(C)C)[C@@H]3[C@@H](O)[C@@H]21	32.1%
O=C(O)CNC(=O)C1(N2C(=O)c3ccccc3C2=O)CCCC1	105%
COc1cc(C2CC(c3ccc(C)cc3)=NN2C=O)ccc1OCCN(C)C (stereo not given)	96.8%
O[N+]1=CC=CCC1=S.On1ccccc1=S.[Zn]	-74.2% (active)
CC(NNC(=S)N1CCCCCC1)c1ccc2ccccc2n1 (stereo not given)	21%
COc1cc(/C=C/C(=O)c2c(C)n([O-])c3ccc(Cl)cc3[n+]2=O)cc(OC)c1OC	78.4%
Cc1cc2c(cc1C)[n+](Cc1ccc3ccccc3c1)cn2Cc1ccc2ccccc2c1	-78.8% (active)
Cc1c2oc3c(C)ccc(C(=O)OC(C)C4NC(=O)C(C(C)C)N(C)C(=O)CN(C)C(=O)C5CCCN5C(=O)C(C(C)C)NC4=O)c3nc-2c(C(=O)OC(C)C2NC(=O)C(C(C)C)N(C)C(=O)CN(C)C(=O)C3CCCN3C(=O)C(C(C)C)NC2=O)c(N)c1=O (stereo not given)	-55.7% (active)
O=C(c1ccc(Cl)cc1)c1ccc(Cl)cc1	114%
C[C@]12CC[C@H](O)CC1=CC[C@@H]1[C@@H]2CC[C@]2(C)C(c3cccnc3)=CC[C@@H]12	71%
O=C(/C=C/c1ccc([N+](=O)[O-])cc1)c1ccc2c3c(cccc13)CC2	95.3%
O=C(Oc1ccccc1)C(Br)C(Br)c1ccccc1 (stereo not given)	102%
CC(C)C[C@H](NC(=O)/C=C/Cn1ccc2ccccc2c1=O)B(O)O	21.1%
COc1cc(OC)c2c(c1Cl)O[C@]1(C2=O)C(OCc2ccccc2)=CC(=O)C[C@H]1C	2.91% (active)
C[C@H]1C(=O)N2c3ccccc3[C@@]3(O)C[C@@H](n4cnc5ccccc5c4=O)C(=O)N1[C@@H]23	108%

SMILES	growth
O=C(N/N=C/c1ccc(Cl)cc1Cl)c1ccccc1Nc1cccc(C(F)(F)F)c1	95.6%
Cc1ccccc1NC(=O)N/C(N)=N/c1nc2ccccc2s1	9.91% (active)
CCOC(=O)CNC(=O)C1(NC(=O)CNC(=O)OCc2ccccc2)CCCC1	110%
O=C(COc1cccc(/C=C2\Oc3ccc4ccccc4c3C2=O)c1)c1ccc([N+](=O)[O-])cc1	79.4%
COc1ccc2nc(N/N=C(\C)c3ccccn3)cc(C)c2c1	-78.7% (active)
NS(=O)(=O)c1cc2c(cc1Cl)NC=NS2(=O)=O	96.4%
N[C@H](CS)C(=O)O	116%
N#Cc1c(-c2ccccc2)cc(-c2ccccc2)n(CC(=O)O)c1=O	26.3%
COc1cc(-c2nc3sc4c(c3c(=O)[nH]2)CCCCCC4)cc(OC)c1OC	23.1%
O=c1ncc(-c2ccc(C(F)(F)F)cc2)c(NC2CCCCCC2)[nH]1	34.8%
COc1cccc(C=Nc2cc(C(C)C)c(O)cc2C)c1O	106%
O=C(N/N=C/c1cccc([N+](=O)[O-])c1)c1ccc(Br)o1	99.8%
OCCN1CCN(CCCN2c3ccccc3Sc3ccc(C(F)(F)F)cc32)CC1	-80.9% (active)
CCCCCN1C(=O)CCC1=O	107%
O=C(Nc1cccc(-n2cc(-c3ccncc3)c(-c3cc(O)cc(Cl)c3)n2)c1)Nc1ccc(Cl)c(Cl)c1	-69.2% (active)
O=C1N=C(N2CCOCC2)S/C1=C\c1cn(-c2ccccc2)nc1-c1ccccc1	83.5%
CC[N+](CCCCCCCCCC[N+](CC)(c1ccccn1)c1ccccn1)(c1ccccn1)c1ccccn1	10.3%
CCOC(=O)C1C(=O)NC(C(=O)OCC)(C(=O)OCC)C1CC (stereo not given)	110%
CN1CCN(CCCCCN=c2cc3c(=O)n(CCCCCN4CCN(C)CC4)c(=O)c4c(NCCCCCN5CCN(C)CC5)cc5c(O)n(CCCCCN6CCN(C)CC6)c(=O)c2c5c4-3)CC1	81.8%
Cc1cc(=O)oc2cc(OCCn3c(C)nn(-c4ccc(Cl)cc4)c3=O)ccc12	14.7%
